# Assay outcomes: PubChem, Pan Lab, Icahn School of Medicine at Mount Sinai
# This is one part of a sample in which hits are shown more often than they occur.
# RBX1-CUL1 inh – human ROC1-CUL1 E3 ligase inhibition | P62877+Q13616 | in vitro K48 di-Ub FRET, acceptor:donor ratio, 45 min | 0.6% of 140,000 active | inhibition, % at 10 µM; in the data active = inhibition above about 25%
# Numbers without * were called inactive.
SMILES,RBX1-CUL1 inh
COc1ccc(CCNC(=O)CSc2ncnc3nc[nH]c23)cc1OC,-1
CCCN1CC=C2C(C#N)C(=N)C(C#N)(C#N)[C@H](c3ccc(OC(C)C)c(OCC)c3)[C@H]2C1 (stereo partly drawn),-3
CC(=O)NC1=NC(=O)/C(=C/c2cc(C)n(-c3cccc(C(=O)O)c3)c2C)S1,50*
O=C1OC(c2ccc3ccccc3c2)=N/C1=C/c1ccc(-c2cc(Cl)ccc2Cl)o1,4
COc1cc(/C=C2\C(=O)N(c3ccccc3Cl)N=C2C)cc(I)c1O,78*
CCC(C)NC(=O)c1c2c(nc3ccccc13)C(=O)N(C1CCCCC1)C2 (stereo not drawn),-1
COc1cc(CN2CCc3c(C(=O)N4CCc5ccccc5C4)c(OC)cc(=O)n3CC2)ccc1F,8
O=C1CCN1C1(C(=O)NC2CCCCC2)CCCCC1,3
O=C(COc1ccccc1-c1ccnn1-c1ccccc1)N/N=C/c1cc2ccccc2nc1Cl,-4
O=C(CN1CCN(c2cc(Cl)cc3ncccc23)CC1)c1ccc(O)c(O)c1,84*
CCN1C(=O)S/C(=C/c2cccn2C)C1=O,-6
C=CCOc1ccc(Br)cc1/C=N/NC(=O)OC(C)(C)C,9
COc1cc(CN2CCCC2)ccc1OCC(O)CN1CCCCCCC1 (stereo not drawn),1
CC(/C=C/c1ccco1)=N/NC(=O)c1ccccc1Cl,-2
O=C1c2cccc3cccc(c23)C(=O)C1Sc1ccccc1,99*
COc1ccc(/C=C2\SC(=S)N(C3CCCCC3)C2=O)cc1O,-5
Cc1ccc(N2NC(=O)/C(=C/c3cc(Cl)ccc3O)C2=O)cc1C,13
CCCCC(=O)Nc1cccc2cccc(S(=O)(=O)O)c12,95*
O=c1[nH]c(=S)[nH]c2c1CCCN2,3
Cc1nn(C)c(C)c1CCC(=O)NCc1nc(-c2ccc(NC(=O)Cc3ccccc3)cc2)oc1C,39*
Cc1cccc(NC(=O)COc2ccc(Br)cc2C=C2C(=O)NC(=S)NC2=O)c1,0
Nc1nc(-c2cccc(Br)c2)cs1,5
N#Cc1cc(Oc2ccc(-c3cnc4ccccc4n3)cc2)nc2ccccc12,-1
O=C1NN=C2N=C(C(F)(F)F)C=C(C(F)(F)F)C12 (stereo not drawn),97*
Cc1nc2ncc3c(=O)n(Cc4cccnc4)ccc3n2n1,-2
SMILES,RBX1-CUL1 inh
FC(F)(F)c1ccc2nc(-c3ccc(Br)cc3)cn2c1,-2
COCC(=O)Nc1cccc(C(=O)Nc2cc(C)ccn2)c1,1
O=C(Nc1cccc(C(F)(F)F)c1)c1cc2ccccc2c(=O)s1,-6
COc1ccccc1-n1c(SCc2ccc(Cl)c(Cl)c2)nc2sc3c(c2c1=O)CCC3,9
O=C(O)CC1(CC(=O)O)CCCCC1,-8
O=C(NNc1ccccc1[N+](=O)[O-])c1ccccc1Br,2
CCOC(=O)C1=C(C)N=c2s/c(=C/c3cc(Br)c(O)c(Br)c3)c(=O)n2C1c1ccc(Cl)cc1 (stereo not drawn),83*
CCc1c(C(=O)N2CCN(C3CCCCC3)CC2)csc1C,4
CN1CCn2c3c(c4cc(C5CCCCC5)ccc42)=NCCC=31,1
O=C(O)COc1ccc(/C=C2\SC(=S)N(c3cccc(Cl)c3)C2=O)cc1,4
C=CC[C@@H]1Cc2ccccc2[C@@H](CCCC)N1,9
CC1=NC2=NC(=O)/C(=C/c3ccc(Br)cc3)N2C(=O)C1,79*
CCN=C1CC=C(Br)C=C(C(=O)/C=C/c2cc(OC)ccc2OC)C1=O,55*
C/C=C/Cn1c(=O)c2c(nc3n(CC)c(C)cn23)n(C)c1=O,-2
CC(C)CNC(=O)c1coc(COc2cccc3cccnc23)n1,6
O=C(c1cc2cc(Br)ccc2oc1=O)N1CCc2ccccc21,-5
CCn1cc(C(=O)Nc2ccc(Br)cc2C)cn1,4
CCOc1cc(CN2CCC(C(Cc3ccccc3Cl)N(C)C(=O)c3ccco3)CC2)ccc1O (stereo not drawn),7
C=C(C)COc1cccc(C(=O)NC(C)CC)c1 (stereo not drawn),3
Cc1ccc(C(=O)Nc2cc([N+](=O)[O-])ccc2Cl)c2ccccc12,-6
O=C(O)Cc1ccccc1Sc1cccc(C(F)(F)F)c1,-1
COC12C(=O)N(C)C(=O)N(C)C1(OC)N(C)C(=O)N2C (stereo not drawn),-3
CCS(=O)(=O)N1CCC(C(=O)Nc2ccc(C)cc2)CC1,9
Cc1cc(N2CCOCC2)c2c(N)c(Br)cc(C)c2n1,-1
COc1ccc(CN2CCCCO2)c(OCC(O)CN2CCCC2)c1 (stereo not drawn),5
SMILES,RBX1-CUL1 inh
N#C/C(=C\C=C(/Cl)c1ccccc1)C(N)=O,38*
O=C(NCCC1=CCCCC1)c1ccccc1Cl,1
CN=C1CC=CC=C(C(=O)/C=C/c2ccc(C)cc2C)C1=O,103*
O=C(Cn1c(Cl)cccc1=O)c1ccccc1,-11
O=C1C(=O)c2c(C(=O)c3cccs3)coc2-c2ccccc21,-5
C[n+]1cc2cscc2c2ccsc21,-11
CCOC(=O)c1c(NC(=O)CCN2CCCCCC2)sc(C)c1-c1ccc(Cl)cc1,1
C=CCN1C(=O)NC(=O)/C(=C\c2cc(Br)ccc2OCc2ccc(Cl)cc2Cl)C1=O,101*
COc1ccc(/C=C2\C(=O)N(Cc3ccco3)C(=O)N(C(C)C)C2=O)c(OC)c1,101*
CCOC(=O)C1=C(c2ccccc2)N=c2s/c(=C\c3ccc([N+](=O)[O-])o3)c(=O)n2C1c1cccc(OC)c1 (stereo not drawn),-5
CN=C1CC=CC=C(C(=O)/C=C/c2ccc(C(F)(F)F)cc2)C1=O,-1
Cc1cc(C)c(OCC(=O)N/N=C\c2ccc(Cl)s2)c(Br)c1,0
CC(C)n1c(Oc2ccc(C(C)(C)C)cc2)nc2c1c(=O)n(C)c(=O)n2C,3
COc1cc(OC)nc(Oc2cccc(OC)c2N)n1,4
CCCCOc1ccc(/C=C2/C(=O)N(c3cccc(Cl)c3C)N=C2C)cc1OC,17
CCOC(=O)c1ccc(NN2C(=O)c3ccc(Br)cc3C2=O)c([N+](=O)[O-])c1,-4
CN=C1CC=CC=C(C(=O)/C=C/c2cccc(C(F)(F)F)c2)C1=O,81*
Cc1ccc(N2C(=O)/C(=C/c3cc(C)n(-c4ccccc4)c3C)C(=O)N(c3ccccc3)C2=S)cc1C,0
CC(C)c1ccc(OCCOCCN2CCNCC2)cc1,-4
Cn1nnnc1Sc1ccc([N+](=O)[O-])cc1Cl,-4
CCN1CCN(CCCNC(=O)c2ccc3c(c2)sc2nc(-c4ccc(C)cc4)cn23)CC1,-54
Cc1cccc(-c2cnc(C)nc2C2CCCN(C(=O)c3c(F)cccc3F)C2)c1 (stereo not drawn),-10
O=C(Oc1ccc(-c2ccccc2)cc1)C1CCC1,-11
CCC(CC)C(=O)N1CCN(S(=O)(=O)c2cccs2)CC1,-1
O=C1NN(c2ccccc2)C(=O)/C1=C/c1cc(Cl)ccc1OCCCOc1ccccc1,4
COc1c(I)cc(I)cc1/C=C1/C(=O)NN(c2ccc(Br)cc2)C1=O,44*
COc1ccc2c(c1)-c1c(ssc1=Nc1cc(Cl)cc(Cl)c1)C(C)(C)N2,5
